Experimental data published in the OligoGym collection.

Biological target: GLA
Assay: pooled miR-30 sensor sort-seq; sequence = guide strand
Conditions: shRNA
Also: reference of the scale not given here.

Sequence	sensor-assay potency score (higher = more potent)
TGTCACAGTAACAACCATCAAA	-0.951
TTACTTGCTGATTCCAGCTGAG	0.0513
TAGACATGAATAAAGGAGCAGC	-0.359
AACATCAACAATTCTCTCCTGG	0.959
TTTAGCAGATCTACTCCCCAGT	-0.498
TTAACCTTGAAGTCCATTCATA	-0.885

Biological target: GLCE
Assay: as above
Conditions: shRNA

Sequence	sensor-assay potency score (higher = more potent)
TAAAAAGTTGAACACAGTCTGC	-0.82
TTGCATATAGTATTTGATCTAA	-0.789
TAAAAGGTCAAACTTGACCTTC	-0.602
TTTGTTAACAGATAGGCCCTGA	0.615
TCAAACTTGACCTTCATCCAGA	-0.0575
TTTAACATCAAAGTGAACTCAA	0.589
TTATTTTGAACATCGGCACTGG	0.23
TAACATGTGCACATTGTGCTTA	0.792
TTACTAGCCAATCACTAGCAGC	-1.01
TTACCTTTTGCAATCAACCTAA	0.22
TAACATATGGTATATAACCCAC	-0.994
TACCATACTGTTATCATCGAGT	0.0428

Biological target: GLI3
Assay: as above
Conditions: shRNA

Sequence	sensor-assay potency score (higher = more potent)
TTTCGTGTCTTGCTGACTGAAG	-0.362
TCTGATGATAGTATTCTGCTGG	0.381
TATACTACCTCCATCGGTCAGA	-0.385
TTGATCTTGGACCTCTTGTTGT	-0.765
TTGTCGGCTTAGGATCTGCTGA	-0.967
TTTGGTCATAGAACTGACCAGA	-0.608
TTTGAGTGTAACAATACTGATT	-0.904
TTGAGAATCGTGACCAAGGAGT	-0.494
TTGTGTCACTGAGCTGTCCTGA	-0.401
TTTTTCTTTTCAGTGGTCGTGG	0.0526

Biological target: GLIPR2
Assay: as above
Conditions: shRNA

Sequence	sensor-assay potency score (higher = more potent)
TTCTTGATTTCACTGTACCATC	-1.16
TTATAGTTCTTGATTTCACTGT	0.709
ATCTTCTTGGTGTTCTTCCATA	-1.63
TATCTGGCCACCACAAAGGAGG	-1.73
ATAGTTCTTGATTTCACTGTAC	0.205
TTCTTCCATACCATGGCCGTGA	-1.01
TCATTGACAACATTCCCCGCTG	-0.0819
TTCTTGCAGAGCTTCAGTGGGG	-0.474
TGCTTGAGGATCCTCGTGCTGG	-0.832
TATAGTTCTTGATTTCACTGTA	0.562
TTTCCTGTCTGATCATAGGATG	-0.835
TTGACAACATTCCCCGCTGGGA	-0.899
